Results on six compounds are retold here after PubChem BioAssay (NCATS).

Experiment [1] can be described thus: AP1 Signaling Pathway (AID 357; active = well fitted curve in either direction with a large enough effect, not every such curve was filed as active;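 also: ME-180 reporter cells stimulated with EGF at its EC50 level; % is scaled to controls: 0 for no effect and ±100 for the full control effect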). The settings on record: ME-180 AP-1-bla reporter, EGF-induced, beta-lactamase ratio, 5 h; at 17.2 µM (top of the series) unless noted. In outline: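 In this screen, ME-180 cells in Opti-MEM with 0.5% dialyzed FBS received EC50 EGF and compound titrations for 5 h. AP-1 reporter beta-lactamase was detected via CCF4 ratio, giving AC50 for positive and negative modulators.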

In experiment [2] the target is Cytochrome P450 1A2 (Homo sapiens) (UniProt P05177). Kind of experiment: p450-cyp1a2 (AID 410; calls by dose curve; also: potency is read from the fitted curve at half-maximal effect;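 as to activity change, negative = inhibition: -100% = full effect of reference inhibitor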). In short, it runs like this: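 20nM CYP1A2, 100uM Luciferin-ME (=Km), 100mM KPO4; cpd 10 min RT; +NADPH regen, 60 min RT; stop/detect 20 min; luminescence. Normalized to furafylline 57 uM = full inhibition.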
Experiment [3] concerns the target Glucocorticoid receptor (Homo sapiens) (UniProt P04150). Put plainly: GR-GFP Redistribution (AID 450;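 active = compounds whose dose series gives a full or clear partial fitted curve of increased nuclear translocation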; also: potency is read from the fitted curve at half-maximal effect).
The target is the same in experiment [4]. Put plainly: GR-EFC Redistribution (AID 451; calls by dose curve; also: potency is read from the fitted curve at half-maximal effect). Conditions: CHO-K1 GR-EFC translocation, beta-gal luminescence, 2 h. In outline:
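Translocation of GR-ED fusion to nuclear EA restores b-gal, read by luminescence after 1 h room-temperature detection. Engineered CHO-K1 biosensor cells, 1,000/well, exposed 2 h at 37 C to titrations up to 46 uM final.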

Experiment [5] addresses Mitogen-activated protein kinase 10 (Mus musculus) (UniProt Q61831). Put plainly: JNK3 AlphaScreen Assay (AID 530; active = well fitted curve in either direction with a large enough effect, not every such curve was filed as active;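 also: kinase came from lysate of stimulated human HepG2 cells; signal reports phosphorylation of biotinylated GST-cJun 1-79 at Ser73 with 10 µM ATP; % is scaled to controls: 0 for no effect and ±100 for the full control effect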). In short, it runs like this:
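Kinase buffer: 20 mM Tris-HCl pH 7.6, 10 mM MgCl2, 1 mM DTT, 0.1 mM Na3VO4, 0.01% Tween-20; ATP 10 uM. Substrate biotin-GST-cJun(1-79), enzyme from activated HepG2 lysates. Detection by Ser73 phospho-antibody AlphaScreen.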

The target of experiment [6] is 3',5'-cyclic-AMP phosphodiesterase 4B (Homo sapiens) (UniProt Q07343). Kind of experiment: qHTS Assay for Inhibitors of PDE-IV (AID 607; active = well fitted activation curve with a large enough effect in the main read-out, with a control signal flat, not every such curve was filed as active; also: % of control where 0% means no effect). In outline:
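Cell-based read-out of cAMP via a modified cyclic nucleotide-gated channel and membrane potential dye (535/590 nm) in HEK293 cells expressing PDE4 endogenously. Compounds tested up to 22.9 uM final; 100 uM RO 20-1724 reference.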
(In qHTS, concentration-response curves come from the screen itself.)

Experiment [7] concerns the target Guanine nucleotide-binding protein G(i) subunit alpha-1 (Homo sapiens) (UniProt P63096). Put plainly: qHTS Assay for Inhibitors of RGS12 GoLoco Motif Activity (Green Fluorophore) (AID 879).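 Also: 0% = labeled peptide with Gαi1 and full inhibition = labeled peptide alone without protein; negative values mean loss of peptide binding seen as reduced polarization.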 In short, it runs like this: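 A drop in FITC polarization marked displacement of the FITC-tagged RGS12 GoLoco peptide (10 nM) from Gαi1 (50 nM). Compounds were incubated 10 min at room temperature in Tris pH 7.5 buffer containing 150 mM NaCl, 0.1 mM GDP and 0.05% NP40; unlabeled peptide titration served as control.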

In experiment [8] the target is Pyruvate kinase (Leishmania mexicana) (UniProt Q27686). Kind of experiment: qHTS Validation Assay for Inhibitors of Leishmania Mexicana Pyruvate Kinase (AID 945).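 Also: 0% = DMSO only neutral control wells.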 In short, it runs like this:
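Read-out: luminescence from PKLight stop/detection reagent, data normalized to DMSO. Reaction: 0.2 nM E451W LmPYK, 0.5 mM PEP, 0.1 mM ADP, pH 7.2, 1 h room temperature.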

For experiment [9], the target named is Pyruvate kinase PKM (Homo sapiens) (UniProt P14618). Kind of experiment: qHTS Assay for Activators of Human Muscle Pyruvate Kinase (AID 954; active = well fitted curve in the direction sought with a large enough effect, not every such curve was filed as active;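 also: 0% = uninhibited enzyme and -100% = no enzyme or full thiadiazolimine inhibition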). In outline:
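ATP production by PKM2 detected via luciferase luminescence after 1 h room-temperature reaction (0.1 nM enzyme, PEP at Km 0.5 mM, ADP 0.1 mM, pH 7.2 imidazole buffer). Inhibition scaled to no-enzyme control; activation referenced to 0.3 nM enzyme wells.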

Experiment [10] has as its target Alpha-galactosidase A (Homo sapiens) (UniProt P06280). Kind of experiment: Counterscreen for Glucocerebrosidase Inhibitors: qHTS Assay for Human alpha-Galactosidase at pH 4.5 (AID 992). Also: 0% is about no effect. In short, it runs like this:
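Fluorogenic 1536-well qHTS at pH 4.5 (citrate, Tween-20): 2 nM enzyme, 80 uM 4-MU-alpha-galactoside, 20 min room temperature, NaOH/glycine stop. Titration 0.7 nM to 77 uM, data normalized to no-enzyme and full-activity controls, Hill-fitted AC50.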

Experiment [11] addresses alpha-glucosidase (Oryza sativa, rice) (UniProt Q653V4). Kind of experiment: Counterscreen for Glucocerebrosidase Inhibitors: qHTS Assay for Rice alpha-Glucosidase at pH 5.0 (AID 997).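 Also: 0% = full activity with enzyme and -100% = basal without enzyme.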 In outline:
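Endpoint fluorogenic assay at pH 5.0: compounds (0.7 nM to 77 uM) titrated against 4 nM rice enzyme and 400 uM 4-MU-alpha-glucoside for 20 min at room temperature; NaOH/glycine stop, read ex 365/em 440 nm, Hill-fitted AC50.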
For orientation: Counterscreens check selectivity or assay interference.

The nature of experiment [12]: Stat Signaling Pathway (AID 446; active = well fitted curve in either direction with a large enough effect, not every such curve was filed as active;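 also: ME-180 cervical cancer cells given 40 pM IL-6 alongside compound; SIE-controlled beta-lactamase reporter measured as 460/530 nm FRET emission ratio; % is scaled to controls: 0 for no effect and ±100 for the full control effect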). Conditions: ME-180 (cervical carcinoma) SIE beta-lactamase reporter, IL-6 stimulated, 5 h; at 17.2 µM (top of the series) unless noted. In short, it runs like this:
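FRET read-out (405 nm excitation, 460/530 nm emission) of a beta-lactamase reporter under a STAT-inducible element in ME-180 cervical carcinoma cells. Cells with compound receive 40 pM IL-6 for 5 h. Values are normalised to AC90 stimulation and AC90 JAK-inhibitor controls.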

The target of experiment [13] is Cytochrome P450 3A4 (Homo sapiens) (UniProt P08684). Put plainly: qHTS Assay for Inhibitors and Substrates of Cytochrome P450 3A4 (AID 884). Also: % is scaled to controls: 0 for no effect and ±100 for the full control effect; nearly all actives have a fitted effect of over 50% in size. In outline:
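Luminescent readout of luciferin produced by CYP3A4 (20 nM) dealkylation of Luciferin-PPXE, 25 uM (its KM). NADPH-driven reaction ran 60 min at RT after 10 min compound preincubation; data scaled to 57 uM ketoconazole as 100% inhibition.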

The nature of experiment [14]: qHTS Assay for Identification of Small Molecule Antagonists for NFkB Signaling Pathway (AID 895; active = well fitted inhibition curve with a large enough effect in the signal ratio, with a control signal flat, not every such curve was filed as active; the % refers to the signal ratio; also: % is scaled to controls: 0 for no effect and ±100 for the full control effect). In short, it runs like this: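 Beta-lactamase reporter read-out (460 and 530 nm emission ratio, 405 nm excitation, 2 hrs substrate loading RT) after 5 hr stimulation with 10 pM TNF alpha in compound-treated NFkB-bla ME-180 cells in low-serum medium.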
The target in experiment [15] is Muscarinic acetylcholine receptor M1 (Rattus norvegicus) (UniProt P08482). Put plainly: qHTS Assay for Antagonists of Acetylcholine Muscarinic M1 Receptor: Measurement of IP-One Response (AID 944). Also: nearly all actives have a fitted effect of over 75% in size. Also: potency is read from the fitted curve at half-maximal effect. In short, it runs like this: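 Read-out: HTRF competition between d2-IP1 and Eu-cryptate anti-IP1 antibody, emission 620 and 665 nm. Stimulus was carbachol, EC80 (200 nM), for 30 min in M1-CHO cells (rat receptor), after 10 min compound pre-treatment.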

Experiment [16] addresses Cytochrome P450 3A4 (Homo sapiens) (UniProt P08684). Kind of experiment: qHTS Assay for Activators of Cytochrome P450 3A4 (AID 885). Also: nearly all actives have a fitted effect of over 65% in size. Also: potency is read from the fitted curve at half-maximal effect. In outline:
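Luminescent readout of luciferin formed from 25 uM Luciferin-PPXE (KM level) by 20 nM CYP3A4 in 200 mM KPO4, with 60 min NADPH-driven reaction at room temperature after 10 min compound exposure. Ketoconazole (57 uM) defined 100% inhibition.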

Experiment [17] addresses Cytochrome P450 2D6 (Homo sapiens) (UniProt P10635). Kind of experiment: qHTS Assay for Inhibitors and Substrates of Cytochrome P450 2D6 (AID 891). Also: potency is read from the fitted curve at half-maximal effect; nearly all actives have a fitted effect of over 60% in size. In outline:
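Luminescent read-out of luciferin formed by 5 nM human CYP2D6 demethylating 30 uM Luciferin-ME EGE (Km level) over 60 min at room temperature after NADPH regeneration addition. Data normalized to full inhibition by 1.43 uM quinidine.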

For experiment [18], the target named is Muscarinic acetylcholine receptor M1 (Rattus norvegicus) (UniProt P08482). Kind of experiment: qHTS Assay for Antagonists of Acetylcholine Muscarinic M1 Receptor: Kinetic Measurement of Intracellular Calcium Response (AID 943). Also: potency is read from the fitted curve at half-maximal effect; nearly all actives have a fitted effect of over 75% in size. In outline:
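Read-out: peak over basal Fluo-4 fluorescence, kinetic at 1 Hz for 4 min after EC80 carbachol (100 nM final). Rat M1-CHO cells, dye loaded 1 h at 37C, compound added 10 min before agonist.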

Experiment [19] is described as follows: NFAT Signaling Pathway (AID 444; active = well fitted curve in either direction with a large enough effect, not every such curve was filed as active). The settings on record: Jurkat NFAT-bla M1, carbachol, beta-lactamase ratio, 5 h; at 17.2 µM (top of the series) unless noted. In outline:
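Read-out: CCF4 FRET ratio (460 nm/530 nm) after 1 h RT dye loading, used for %activity and AC50 from titration series. Cells: Jurkat NFAT-β-lactamase/M1 line, treated with compound plus 1 uM carbachol for 5 h, 37 °C.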

Unmarked numbers belong to inactive results. Records with an inconclusive call do not appear. Calls of active or inactive are those of the source. Unless noted, calls follow the shape of the dose curve; as a rule, active = well fitted curve in the direction sought with a large enough effect; inconclusive = small, poorly fitted or top-dose-only effect, or another doubt; inactive = no such curve, though single readings can be large; an effect the other way counts as inactive or inconclusive.

Chain of Alpha-galactosidase A (Homo sapiens) (P06280 whole entry, looked up): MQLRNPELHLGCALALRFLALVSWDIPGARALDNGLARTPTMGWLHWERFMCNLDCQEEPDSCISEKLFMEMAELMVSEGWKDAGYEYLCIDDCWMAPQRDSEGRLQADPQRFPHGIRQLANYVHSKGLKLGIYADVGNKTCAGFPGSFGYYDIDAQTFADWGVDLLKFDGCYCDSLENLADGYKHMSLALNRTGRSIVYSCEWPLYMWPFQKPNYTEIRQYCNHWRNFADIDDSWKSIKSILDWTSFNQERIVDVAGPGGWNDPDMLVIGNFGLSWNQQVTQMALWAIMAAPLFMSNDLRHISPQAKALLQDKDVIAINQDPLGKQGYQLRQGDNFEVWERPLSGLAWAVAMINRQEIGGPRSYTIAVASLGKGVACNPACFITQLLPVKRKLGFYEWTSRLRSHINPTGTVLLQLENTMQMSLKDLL
Chain of Cytochrome P450 1A2 (Homo sapiens) (P05177 whole entry, looked up): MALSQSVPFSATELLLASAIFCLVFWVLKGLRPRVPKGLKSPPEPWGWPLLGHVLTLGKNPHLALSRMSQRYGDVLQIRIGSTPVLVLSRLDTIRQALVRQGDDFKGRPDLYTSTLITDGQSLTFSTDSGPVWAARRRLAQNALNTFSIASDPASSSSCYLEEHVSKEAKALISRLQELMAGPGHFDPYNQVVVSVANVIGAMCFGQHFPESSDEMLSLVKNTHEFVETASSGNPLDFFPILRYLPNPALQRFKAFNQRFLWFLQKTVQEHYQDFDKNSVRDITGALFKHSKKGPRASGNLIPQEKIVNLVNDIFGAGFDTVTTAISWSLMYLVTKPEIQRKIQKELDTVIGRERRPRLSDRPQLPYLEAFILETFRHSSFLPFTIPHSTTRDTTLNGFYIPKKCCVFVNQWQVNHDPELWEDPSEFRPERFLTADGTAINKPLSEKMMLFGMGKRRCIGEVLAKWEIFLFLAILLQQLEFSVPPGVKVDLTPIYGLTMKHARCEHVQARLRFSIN
Chain of Glucocorticoid receptor (Homo sapiens) (P04150 whole entry, looked up): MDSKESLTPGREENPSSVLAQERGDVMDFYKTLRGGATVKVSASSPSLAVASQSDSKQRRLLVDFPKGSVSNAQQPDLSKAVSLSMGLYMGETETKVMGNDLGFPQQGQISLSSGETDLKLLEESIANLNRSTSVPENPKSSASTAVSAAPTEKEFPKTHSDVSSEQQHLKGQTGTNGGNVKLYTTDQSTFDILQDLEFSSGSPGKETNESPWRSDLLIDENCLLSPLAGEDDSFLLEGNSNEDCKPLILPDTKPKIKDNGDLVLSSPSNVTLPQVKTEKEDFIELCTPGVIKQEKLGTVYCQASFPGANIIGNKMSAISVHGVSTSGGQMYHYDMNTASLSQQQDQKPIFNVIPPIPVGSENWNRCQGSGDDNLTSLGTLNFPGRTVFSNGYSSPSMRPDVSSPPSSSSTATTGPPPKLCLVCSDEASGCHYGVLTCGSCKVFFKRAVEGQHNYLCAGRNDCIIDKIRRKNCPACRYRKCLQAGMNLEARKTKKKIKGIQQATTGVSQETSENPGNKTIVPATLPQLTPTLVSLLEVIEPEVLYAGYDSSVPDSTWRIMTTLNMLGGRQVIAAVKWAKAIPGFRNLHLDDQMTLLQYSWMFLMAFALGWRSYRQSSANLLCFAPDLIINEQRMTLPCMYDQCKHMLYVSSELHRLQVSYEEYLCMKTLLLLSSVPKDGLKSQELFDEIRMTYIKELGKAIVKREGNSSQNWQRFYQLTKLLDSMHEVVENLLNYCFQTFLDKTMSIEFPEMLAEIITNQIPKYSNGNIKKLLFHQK
Chain of Pyruvate kinase PKM (Homo sapiens) (P14618 whole entry, looked up): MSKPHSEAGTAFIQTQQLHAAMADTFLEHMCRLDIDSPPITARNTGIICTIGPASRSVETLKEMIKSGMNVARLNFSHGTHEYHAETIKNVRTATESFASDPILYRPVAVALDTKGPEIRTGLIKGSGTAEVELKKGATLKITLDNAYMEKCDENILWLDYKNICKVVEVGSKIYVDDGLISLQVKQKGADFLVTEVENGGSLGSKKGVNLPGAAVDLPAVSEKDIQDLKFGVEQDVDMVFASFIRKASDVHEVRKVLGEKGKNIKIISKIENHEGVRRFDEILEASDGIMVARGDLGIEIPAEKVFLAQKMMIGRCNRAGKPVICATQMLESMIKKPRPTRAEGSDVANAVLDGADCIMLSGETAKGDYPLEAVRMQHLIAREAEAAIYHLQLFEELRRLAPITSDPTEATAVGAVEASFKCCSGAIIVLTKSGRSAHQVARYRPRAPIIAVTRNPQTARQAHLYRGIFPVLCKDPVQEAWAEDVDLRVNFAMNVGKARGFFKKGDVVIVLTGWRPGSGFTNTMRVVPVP
Chain of Guanine nucleotide-binding protein G(i) subunit alpha-1 (Homo sapiens) (P63096 whole entry, looked up): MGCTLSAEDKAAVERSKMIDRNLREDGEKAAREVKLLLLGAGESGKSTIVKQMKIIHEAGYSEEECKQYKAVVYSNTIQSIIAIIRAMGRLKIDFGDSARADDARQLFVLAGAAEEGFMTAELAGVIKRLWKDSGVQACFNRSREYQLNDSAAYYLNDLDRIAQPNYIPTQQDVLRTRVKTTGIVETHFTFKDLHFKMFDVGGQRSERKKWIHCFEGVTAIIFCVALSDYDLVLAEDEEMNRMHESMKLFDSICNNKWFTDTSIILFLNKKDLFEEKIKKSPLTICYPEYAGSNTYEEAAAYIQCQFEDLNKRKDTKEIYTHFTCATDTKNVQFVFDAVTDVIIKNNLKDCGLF
Chain of Muscarinic acetylcholine receptor M1 (Rattus norvegicus) (P08482 whole entry, looked up): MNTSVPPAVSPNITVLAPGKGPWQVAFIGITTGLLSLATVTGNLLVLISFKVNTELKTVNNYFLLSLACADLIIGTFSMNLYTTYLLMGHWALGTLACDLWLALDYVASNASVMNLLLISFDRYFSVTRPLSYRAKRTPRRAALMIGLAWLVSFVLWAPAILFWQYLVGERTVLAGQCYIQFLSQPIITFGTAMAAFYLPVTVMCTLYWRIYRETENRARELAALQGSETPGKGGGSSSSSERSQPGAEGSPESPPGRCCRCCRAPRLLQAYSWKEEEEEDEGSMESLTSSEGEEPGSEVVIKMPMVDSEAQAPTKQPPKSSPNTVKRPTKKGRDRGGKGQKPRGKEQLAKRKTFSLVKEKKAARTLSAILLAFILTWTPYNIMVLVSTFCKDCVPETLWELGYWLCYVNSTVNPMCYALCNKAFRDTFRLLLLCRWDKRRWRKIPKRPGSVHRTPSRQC
Chain of Cytochrome P450 3A4 (Homo sapiens) (P08684 whole entry, looked up): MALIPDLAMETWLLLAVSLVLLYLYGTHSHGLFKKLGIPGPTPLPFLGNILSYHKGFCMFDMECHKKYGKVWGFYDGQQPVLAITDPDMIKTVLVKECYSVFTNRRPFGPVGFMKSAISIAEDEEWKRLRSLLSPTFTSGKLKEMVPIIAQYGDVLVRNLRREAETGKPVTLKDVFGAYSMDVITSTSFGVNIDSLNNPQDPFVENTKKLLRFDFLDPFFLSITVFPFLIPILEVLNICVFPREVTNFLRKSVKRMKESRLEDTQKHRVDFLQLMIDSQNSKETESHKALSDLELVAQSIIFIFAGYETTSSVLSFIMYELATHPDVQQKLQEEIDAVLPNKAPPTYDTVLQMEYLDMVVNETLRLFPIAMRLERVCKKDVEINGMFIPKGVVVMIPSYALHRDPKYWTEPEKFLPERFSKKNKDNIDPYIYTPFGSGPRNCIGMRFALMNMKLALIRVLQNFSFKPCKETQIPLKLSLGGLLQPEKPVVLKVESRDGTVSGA
Chain of Pyruvate kinase (Leishmania mexicana) (Q27686 2-499 E452W): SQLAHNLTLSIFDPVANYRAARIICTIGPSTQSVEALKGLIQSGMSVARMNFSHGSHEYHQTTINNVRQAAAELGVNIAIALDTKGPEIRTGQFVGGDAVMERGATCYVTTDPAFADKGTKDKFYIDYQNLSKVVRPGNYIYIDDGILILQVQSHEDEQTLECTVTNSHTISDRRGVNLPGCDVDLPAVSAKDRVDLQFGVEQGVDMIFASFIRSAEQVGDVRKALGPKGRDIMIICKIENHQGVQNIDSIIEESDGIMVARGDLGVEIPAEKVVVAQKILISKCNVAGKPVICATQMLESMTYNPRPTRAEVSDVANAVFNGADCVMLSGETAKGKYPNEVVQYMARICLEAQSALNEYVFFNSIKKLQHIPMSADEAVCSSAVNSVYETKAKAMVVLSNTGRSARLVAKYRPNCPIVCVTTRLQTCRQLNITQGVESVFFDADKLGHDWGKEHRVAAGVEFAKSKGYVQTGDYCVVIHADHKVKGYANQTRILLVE
Chain of 3',5'-cyclic-AMP phosphodiesterase 4B (Homo sapiens) (Q07343 whole entry, looked up): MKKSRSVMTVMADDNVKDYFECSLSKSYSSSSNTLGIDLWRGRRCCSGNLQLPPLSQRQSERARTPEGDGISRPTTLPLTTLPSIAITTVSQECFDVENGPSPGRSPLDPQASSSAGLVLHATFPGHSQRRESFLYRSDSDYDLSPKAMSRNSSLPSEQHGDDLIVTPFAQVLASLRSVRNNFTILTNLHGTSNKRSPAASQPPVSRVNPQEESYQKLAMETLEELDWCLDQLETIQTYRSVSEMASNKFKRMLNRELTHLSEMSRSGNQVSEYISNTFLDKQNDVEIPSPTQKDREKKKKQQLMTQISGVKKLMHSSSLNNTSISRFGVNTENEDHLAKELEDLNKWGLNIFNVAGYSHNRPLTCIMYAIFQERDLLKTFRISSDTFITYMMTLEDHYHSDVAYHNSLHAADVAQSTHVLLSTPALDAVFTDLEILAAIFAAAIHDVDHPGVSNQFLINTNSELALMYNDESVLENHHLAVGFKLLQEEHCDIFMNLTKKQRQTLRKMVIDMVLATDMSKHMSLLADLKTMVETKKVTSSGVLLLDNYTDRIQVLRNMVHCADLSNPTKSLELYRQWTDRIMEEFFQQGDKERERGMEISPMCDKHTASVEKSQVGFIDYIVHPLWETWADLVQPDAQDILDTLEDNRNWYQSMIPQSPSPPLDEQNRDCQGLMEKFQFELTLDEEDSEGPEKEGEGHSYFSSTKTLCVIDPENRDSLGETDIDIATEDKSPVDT

Consider `Clc1ccc(C(c2ccc(Cl)cc2)n2cc[n+](C[C@@H](OCc3ccc(Cl)cc3Cl)c3ccc(Cl)cc3Cl)c2)cc1`, for which the activity change, negative = inhibition in experiment [1] was -7.48% [at 38 µM]. For the same compound, the Potency in [2] is 31.6 µM (active); in [3], more than 46 µM; in [4], more than 46 µM. Further, the Potency result in [5], in [6] and in experiment [8] was “inactive” each time. Besides, the call in experiment [7], in experiment [9], in [10] and in experiment [11] was inactive.
With `C/C=C1\C(=O)C[C@@H]2[C@@H]3CCC4=CC(=O)CC[C@@]4(C)[C@H]3CC[C@@]12C`, in [1], the activity change, negative = inhibition is 13.9% [at 38 µM]. Moreover, the Potency result in experiment [2], in experiment [13], in experiment [14], in experiment [15] and in experiment [8] was “inactive” each time. Further, the activity, negative = inhibition in experiment [12] is 7.49% [at 38 µM]. Besides, the result in experiment [7], in experiment [9], in experiment [10] and in experiment [11] was inactive.
Turning to `CCCN(CCc1ccccc1)[C@H]1CCc2c(O)cccc2C1`, in experiment [1], the activity change, negative = inhibition was 9.86% [at 38 µM]. In addition, the Potency in experiment [2] was 12.6 µM (active); in experiment [3] it was more than 46 µM; in experiment [4], more than 46 µM; in experiment [16], 12.6 µM (active); in experiment [17] it was 0.501 µM (active); in experiment [18], 0.501 µM (active). Besides, the Potency in [15] is 2.82 µM (active). In addition, in [12], the activity, negative = inhibition was -8.8% [at 38 µM]. Moreover, the Potency result in experiment [5], in [13] and in experiment [8] was “inactive” throughout. For the same compound, the result in [7], in experiment [9], in experiment [10] and in experiment [11] was inactive.
`CC1(C)CN(O)CCN1O`: the values for the activity change, negative = inhibition in experiment [1] and in [19] were 29.1% and 0.875%, respectively. Also, in [12], the activity, negative = inhibition was 7.69%. Besides, the Potency in experiment [3] is more than 20.6 µM.
On to `CN1C(=O)C2(c3ccccc31)C1CCCC=C1C(C#N)=C(N)C2(C#N)C#N` (centres undefined), for which the activity change, negative = inhibition in experiment [1] was -21.4%; in experiment [19] it was -15.5%. Also, the activity, negative = inhibition in [12] was -7.56%.
Take `COc1cccc2c1[C@@H]1CN(CCCCn3c(=O)[nH]c4c(sc5ncc(-c6ccccc6)nc54)c3=O)C[C@H]1CO2`: in [1], the activity change, negative = inhibition is 4.55% [at 38 µM]. In addition, the Potency in experiment [2] is 31.6 µM (active); in experiment [3], more than 46 µM; in experiment [4], more than 46 µM; in experiment [18], 11.2 µM (active). Further, the activity, negative = inhibition in experiment [12] was 22.8% [at 38 µM]. For the same compound, the Potency entry in experiment [6], in experiment [16], in [15] and in [8] was “inactive” throughout. Besides, the compound was called inactive in experiment [7], in experiment [9], in [10] and in experiment [11].
